What is called AC50 is the midpoint of the concentration-response curve, whichever way the signal moves.

Active and inactive are the calls of the source. The calls were made as follows: active = hit-call score of the fitted dose curve at least 0.9, where 1 is the maximum; inactive = score below 0.9.

Drawing on PubChem BioAssay (EPA / NIEHS), this text covers outcome and AC50 for 3 molecules.

Common to all, as to settings: mRNA level, 48 h; actives raise or lower the signal
Read-out in assay [1]: Cyclin D2 (CCND2), CCND2 (gene 894)
The experiment in a line: LTEA_HepaRG_CCND2: Life Technologies and Expression Analysis (LTEA) Assay for Cyclin D2 (CCND2) using HepaRG (AID 2283449).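 Also: CCND2 transcript measured by TaqMan qRT-PCR and normalised to three housekeeping genes.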 In a few lines: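 In this HepaRG study, an eight-point concentration series (max 100 uM, 0.5% DMSO) is applied for 48 h. CCND2 mRNA change is derived by qRT-PCR normalised to ACTB, GAPDH and POLR2A.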

Read-out in assay [2]: Cyclin Dependent Kinase Inhibitor 1A (CDKN1A), CDKN1A (gene 1026)
The experiment in a line: LTEA_HepaRG_CDKN1A: Life Technologies and Expression Analysis (LTEA) Assay for Cyclin Dependent Kinase Inhibitor 1A (CDKN1A) using HepaRG (AID 2283450). The procedure, abridged:
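Read-out is CDKN1A mRNA by TaqMan qRT-PCR, normalized to three housekeeping genes and fitted in both directions against the DMSO baseline. Human HepaRG cells were treated 48 h with test chemicals up to 100 uM in half-log steps, 0.5% DMSO.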

Read-out in assay [3]: Cyclin D1 (CCND1), CCND1 (gene 595)
The experiment in a line: LTEA_HepaRG_CCND1: Life Technologies and Expression Analysis (LTEA) Assay for Cyclin D1 (CCND1) using HepaRG (AID 2283451).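 As to AC50: differentiated human HepaRG liver cells in serum-free induction medium; TaqMan qRT-PCR transcript level normalised to ACTB GAPDH and POLR2A housekeeping genes.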 In a few lines: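 HepaRG plated 48 h, medium switched to serum-free induction medium, chemicals added in duplicate (top 100 uM, half-log steps, 0.5% DMSO) for 48 h, cells lysed, RNA measured by TaqMan qRT-PCR.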

Read-out in assay [4]: catalase (CAT), CAT (gene 847)
The experiment in a line: LTEA_HepaRG_CAT: Life Technologies and Expression Analysis (LTEA) Assay for catalase (CAT) using HepaRG (AID 2283452).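 As to AC50: TaqMan qRT-PCR signal normalized to ACTB GAPDH and POLR2A housekeeping genes.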 The procedure, abridged: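 Differentiated HepaRG cells in serum-free induction medium were dosed 48 h in duplicate, eight half-log concentrations from 100 uM in 0.5% DMSO. Transcript measured by TaqMan qRT-PCR, normalised to ACTB/GAPDH/POLR2A, fitted bidirectionally against DMSO.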

Read-out in assay [5]: flavin-containing dimethylaniline monooxygenases 3 (FMO3), FMO3 (gene 2328)
The experiment in a line: LTEA_HepaRG_FMO3: Life Technologies and Expression Analysis (LTEA) Assay for flavin-containing dimethylaniline monooxygenases 3 (FMO3) using HepaRG (AID 2283453).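 As to AC50: differentiated human HepaRG liver cells in serum-free induction medium; FMO3 transcript by TaqMan qRT-PCR normalized to ACTB GAPDH and POLR2A.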 The procedure, abridged: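 FMO3 transcript quantified by TaqMan qRT-PCR against three housekeeping genes after 48 h chemical exposure of HepaRG cells. Eight-point half-log series, top 100 uM, 0.5% DMSO vehicle; phenobarbital 1mM induction control; up- or down-regulation fitted.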

Read-out in assay [6]: Cytochrome P450 (CYP1A1), CYP1A1 (gene 1543)
The experiment in a line: LTEA_HepaRG_CYP1A1: Life Technologies and Expression Analysis (LTEA) Assay for Cytochrome P450 (CYP1A1) using HepaRG (AID 2283454). In a few lines: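 HepaRG, 48 h post-plating switched to serum-free induction medium; 8-pt conc-response (top 100 uM, half-log, 0.5% DMSO), duplicates, 48 h. Lysis in RLT, TaqMan qRT-PCR for CYP1A1; gain or loss vs DMSO.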

Read-out in assay [7]: CFLAR gene, CFLAR (gene 8837)
The experiment in a line: LTEA_HepaRG_CFLAR: Life Technologies and Expression Analysis (LTEA) Assay for CFLAR gene using HepaRG (AID 2283455). In a few lines: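 Gain- or loss-of-signal changes in CFLAR transcript were fitted bidirectionally relative to 0.5% DMSO. Cells (HepaRG, duplicate wells) were dosed for 48 h across eight half-log concentrations topping at 100 uM; quantitation by TaqMan qRT-PCR.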

Read-out in assay [8]: Forkhead box O1 (FOXO1), FOXO1 (gene 2308)
The experiment in a line: LTEA_HepaRG_FOXO1: Life Technologies and Expression Analysis (LTEA) Assay for Forkhead box O1 (FOXO1) using HepaRG (AID 2283456). The procedure, abridged: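 Using one lot of HepaRG hepatic cells kept in 0.5% DMSO, the team applied test chemicals in duplicate, half-log dilutions from 100 uM, for 48 h. Expression, normalised to ACTB/GAPDH/POLR2A, was compared with vehicle in either direction.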

Read-out in assay [9]: growth arrest and DNA damage 45 (GADD45A), GADD45A (gene 1647)
The experiment in a line: LTEA_HepaRG_GADD45A: Life Technologies and Expression Analysis (LTEA) Assay for growth arrest and DNA damage 45 (GADD45A) using HepaRG (AID 2283458). The procedure, abridged:
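Transcript induction or loss, quantified by TaqMan qRT-PCR against three housekeeping genes, is the read-out. HepaRG cells received chemicals for 48 h across eight half-log concentrations from 100 uM in 0.5% DMSO; gain and loss fitted relative to DMSO.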

Read-out in assay [10]: Forkhead box O3 (FOXO3), FOXO3 (gene 2309)
The experiment in a line: LTEA_HepaRG_FOXO3: Life Technologies and Expression Analysis (LTEA) Assay for Forkhead box O3 (FOXO3) using HepaRG (AID 2283459). In a few lines:
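Gene-expression endpoint: FOXO3 transcript level by qRT-PCR in HepaRG cultures treated 48 h with chemicals up to 100 uM (half-log, 0.5% DMSO vehicle).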

Read-out in assay [11]: growth arrest and DNA damage 45 (GADD45B), GADD45B (gene 4616)
The experiment in a line: LTEA_HepaRG_GADD45B: Life Technologies and Expression Analysis (LTEA) Assay for growth arrest and DNA damage 45 (GADD45B) using HepaRG (AID 2283461). In a few lines: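 HepaRG, ~100,000 cells/well, 48 h plating; serum-free induction medium; cpd 100 uM top, half-log x8, 0.5% DMSO, duplicate, 48 h; lysis in RLT, RNA isolation, qRT-PCR; norm ACTB/GAPDH/POLR2A; bidirectional fit vs DMSO.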

Read-out in assay [12]: ABC Transporter (ABCC3), ABCC3 (gene 8714)
The experiment in a line: LTEA_HepaRG_ABCC3: Life Technologies and Expression Analysis (LTEA) Assay for ABC Transporter (ABCC3) using HepaRG (AID 2283462). The procedure, abridged: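 Human HepaRG, 48 h dosing, 8-pt half-log series from 100 uM, 0.5% DMSO vehicle, duplicates. ABCC3 mRNA by TaqMan qRT-PCR, housekeeping-normalized; bidirectional curve fit vs DMSO.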

Read-out in assay [13]: ABC Transporter (ABCB11), ABCB11 (gene 8647)
The experiment in a line: LTEA_HepaRG_ABCB11: Life Technologies and Expression Analysis (LTEA) Assay for ABC Transporter (ABCB11) using HepaRG (AID 2283463). The procedure, abridged: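 Using HepaRG cultures held in 0.5% DMSO, chemicals were tested at half-log dilutions from 100 uM for 48 h. Induction or suppression of ABCB11 mRNA, normalized to ACTB, GAPDH and POLR2A, was fitted bidirectionally against vehicle.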

Read-out in assay [14]: ABC Transporter (ABCC2), ABCC2 (gene 1244)
The experiment in a line: LTEA_HepaRG_ABCC2: Life Technologies and Expression Analysis (LTEA) Assay for ABC Transporter (ABCC2) using HepaRG (AID 2283464). In a few lines:
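HepaRG, 48 h post-plating; serum-free induction medium; cpd 8-pt, 100 uM top, half-log, 0.5% DMSO, duplicate, 48 h. Readout: ABCC2 mRNA by qRT-PCR, norm. ACTB/GAPDH/POLR2A. Bidirectional fit vs DMSO baseline.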

Read-out in assay [15]: Broad substrate specificity ATP-binding cassette transporter ABCG2 (Homo sapiens) (UniProt Q9UNQ0)
The experiment in a line: LTEA_HepaRG_ABCG2: Life Technologies and Expression Analysis (LTEA) Assay for ABC Transporter (ABCG2) using HepaRG (AID 2283465). The procedure, abridged:
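Gene expression of ABCG2 in HepaRG liver cells is quantified by qRT-PCR following 48 h exposure across an eight-point series topping at 100 uM. Values come from bidirectional fitting relative to DMSO vehicle.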

Read-out in assay [16]: ATP-citrate lyase (ACLY), ACLY (gene 47)
The experiment in a line: LTEA_HepaRG_ACLY: Life Technologies and Expression Analysis (LTEA) Assay for ATP-citrate lyase (ACLY) using HepaRG (AID 2283466). The procedure, abridged: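 ACLY expression changes in human HepaRG liver cells are quantified by qRT-PCR after 48 h exposure to test chemicals (maximum 100 uM, half-log steps). Values are fitted in both directions relative to 0.5% DMSO vehicle.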

Read-out in assay [17]: Peroxisomal acyl-coenzyme A oxidase 1 (ACOX1) gene, ACOX1 (gene 51)
The experiment in a line: LTEA_HepaRG_ACOX1: Life Technologies and Expression Analysis (LTEA) Assay for Peroxisomal acyl-coenzyme A oxidase 1 (ACOX1) gene using HepaRG (AID 2283467). In a few lines: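 Human HepaRG hepatic cultures, 48 h treatment with test chemicals up to 100 uM. ACOX1 expression read by qRT-PCR relative to 0.5% DMSO vehicle.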

Read-out in assay [18]: Alkaline Phosphatase, Placental (ALPP) gene, ALPP (gene 250)
The experiment in a line: LTEA_HepaRG_ALPP: Life Technologies and Expression Analysis (LTEA) Assay for Alkaline Phosphatase, Placental (ALPP) gene using HepaRG (AID 2283468).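 As to AC50: differentiated human HepaRG liver cells in serum-free induction medium.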 In a few lines: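 HepaRG, 48 h plating then 48 h dosing, serum-free induction medium, 0.5% DMSO. 8 conc, half-log, max 100 uM, duplicates. Endpoint: ALPP transcript by qRT-PCR, housekeeping-normalized; gain or loss fitted vs DMSO.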

Read-out in assay [19]: ABC Transporter (ABCB1), ABCB1 (gene 5243)
The experiment in a line: LTEA_HepaRG_ABCB1: Life Technologies and Expression Analysis (LTEA) Assay for ABC Transporter (ABCB1) using HepaRG (AID 2283460). The procedure, abridged: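 Human liver HepaRG line treated 48 h with up to 100 uM compound (eight half-log points, 0.5% DMSO); ABCB1 mRNA change fitted bidirectionally against DMSO controls.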

Broad substrate specificity ATP-binding cassette transporter ABCG2 (Homo sapiens), sequence (Q9UNQ0 whole entry, looked up): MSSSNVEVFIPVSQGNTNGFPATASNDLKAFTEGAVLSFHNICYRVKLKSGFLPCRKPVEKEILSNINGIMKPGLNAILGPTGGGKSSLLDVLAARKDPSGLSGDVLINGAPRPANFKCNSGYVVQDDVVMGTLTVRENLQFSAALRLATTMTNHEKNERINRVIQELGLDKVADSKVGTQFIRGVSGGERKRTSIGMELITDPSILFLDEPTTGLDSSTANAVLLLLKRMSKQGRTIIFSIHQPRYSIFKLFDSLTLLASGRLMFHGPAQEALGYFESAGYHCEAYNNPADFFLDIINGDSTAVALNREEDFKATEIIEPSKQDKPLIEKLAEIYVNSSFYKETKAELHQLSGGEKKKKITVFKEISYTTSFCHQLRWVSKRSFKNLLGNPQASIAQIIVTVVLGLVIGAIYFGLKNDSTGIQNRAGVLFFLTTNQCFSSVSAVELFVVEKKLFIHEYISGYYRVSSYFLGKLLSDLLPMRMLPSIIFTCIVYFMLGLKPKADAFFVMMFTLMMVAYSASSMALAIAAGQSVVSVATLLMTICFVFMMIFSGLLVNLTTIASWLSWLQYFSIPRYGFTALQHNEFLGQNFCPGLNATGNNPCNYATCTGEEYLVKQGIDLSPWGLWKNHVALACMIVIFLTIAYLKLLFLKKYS

`CCCCCCOCCO`: the result in [1], in assay [2], in assay [3], in [4], in [5] and in assay [7] was inactive. In addition, the call in [8], in [9], in [10], in assay [11], in assay [12] and in assay [13] was inactive. Moreover, the molecule was called inactive in [14], in [15], in assay [16], in [17] and in [18]. In [6], the AC50 is 50 µM (active).
Consider `O=C(OCCCCCOC(=O)c1ccccc1)c1ccccc1`, for which the AC50 in [1] is 2.48 µM (active); in assay [3], 2.78 µM (active); in [5], 0.503 µM (active); in [6], 1.18 µM (active); in assay [7], 0.228 µM (active); in assay [8], 1.19 µM (active). For the same molecule, the AC50 is 2.13 µM (active) in assay [9]; 0.14 µM (active) in assay [10]; 12.7 µM (active) in assay [12]; 0.572 µM (active) in assay [13]; 0.773 µM (active) in assay [15]; 50 µM (active) in assay [16]. The AC50 in assay [18] is 1.46 µM (active). In addition, the outcome in assay [2], in assay [4], in assay [11] and in assay [17] was inactive.
For `COc1cc(-c2nc(NC(=O)c3cc4cc(C)cc(C)c4n3CC(=O)O)sc2CCC2CCCCC2)c(OC)cc1Cl`, the outcome in assay [1], in assay [2], in assay [6], in [12] and in assay [18] was inactive. Moreover, the AC50 in assay [3] is 18.4 µM (active); in assay [4], 7.6 µM (active); in assay [5], 8.16 µM (active); in [7], 19.8 µM (active); in assay [8], 42.2 µM (active); in assay [9] it was 15.2 µM (active). Further, the AC50 is 20.6 µM (active) in assay [10]; 11.4 µM (active) in assay [19]; 2.18 µM (active) in assay [11]; 7.37 µM (active) in [13]; 7.35 µM (active) in assay [14]; 24.5 µM (active) in assay [15]. For the same molecule, the results for the AC50 in assay [16] and in assay [17] were 12 µM (active) and 8.11 µM (active), respectively.
